# Data published in publication PMC7862700, “An all-to-all approach to the identification of sequence-specific readers for epigenetic DNA modifications on cytosine”.
# Experiments:
# Experiment in all cases: DAPPL (digital affinity profiling via proximity ligation, sequencing); 10 mM Tris-HCl pH 7.5, 50 mM NaCl, 1 mM DTT, 4% glycerol, room temperature, 30 min; GST-TFs on glutathione beads, 16-mer random dsDNA library, 0.1% formaldehyde crosslink after washing; high values mean tight binding
# Conditions in all cases: protein: recombinant; tags: N-terminal GST; dsDNA, one strand shown
# ERF = biological target: T1, ERF (Homo sapiens, UniProt P50548 1-548)
# T1 sequence: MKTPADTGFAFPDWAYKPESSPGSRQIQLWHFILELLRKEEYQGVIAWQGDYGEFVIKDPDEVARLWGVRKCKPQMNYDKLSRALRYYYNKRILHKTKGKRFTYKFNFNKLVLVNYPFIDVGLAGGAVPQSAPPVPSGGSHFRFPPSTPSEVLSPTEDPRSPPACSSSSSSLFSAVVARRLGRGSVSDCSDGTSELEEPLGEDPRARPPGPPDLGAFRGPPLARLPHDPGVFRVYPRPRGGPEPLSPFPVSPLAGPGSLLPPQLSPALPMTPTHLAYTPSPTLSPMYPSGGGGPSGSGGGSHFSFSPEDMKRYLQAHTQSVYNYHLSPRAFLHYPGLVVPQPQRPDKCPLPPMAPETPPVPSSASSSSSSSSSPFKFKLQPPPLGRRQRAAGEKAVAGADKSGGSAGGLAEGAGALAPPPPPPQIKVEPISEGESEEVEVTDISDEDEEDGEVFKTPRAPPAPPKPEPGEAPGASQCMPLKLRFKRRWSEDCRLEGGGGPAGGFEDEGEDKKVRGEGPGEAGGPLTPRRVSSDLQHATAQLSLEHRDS
# In short: (§1)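 After expression in yeast as GST fusions, human transcription factors were bound to glutathione beads, DNA-barcoded and mixed with a tag-only sample. The pools were incubated with 200 nmole of a 16-mer random double-stranded DNA library in Tris/NaCl/DTT/glycerol buffer (30 min, room temperature), washed and crosslinked with 0.1% formaldehyde. Proximity ligation with BsaI/T4 ligase ran for 1 h at 37 °C, before PCR amplification and sequencing on an Illumina NextSeq500. Binding signal is a hexamer's read frequency for a factor divided by its frequency for the tag-only sample.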
# ETV3L = biological target: T2, ETV3L (Homo sapiens, UniProt Q6ZN32 1-361)
# T2 sequence: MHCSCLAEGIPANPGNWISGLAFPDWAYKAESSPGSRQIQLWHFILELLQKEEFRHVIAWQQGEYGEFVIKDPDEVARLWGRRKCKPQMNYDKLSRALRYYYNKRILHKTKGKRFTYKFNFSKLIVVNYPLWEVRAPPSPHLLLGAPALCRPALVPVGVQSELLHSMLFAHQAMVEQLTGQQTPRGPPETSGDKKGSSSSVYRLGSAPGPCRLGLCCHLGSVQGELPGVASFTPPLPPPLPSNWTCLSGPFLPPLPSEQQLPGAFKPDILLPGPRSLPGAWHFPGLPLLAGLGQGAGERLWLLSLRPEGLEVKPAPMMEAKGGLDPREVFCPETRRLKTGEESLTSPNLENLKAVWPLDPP
# In short: as §1
# ETS2 = biological target: T3, ETS2 (Homo sapiens, UniProt P15036 1-469)
# T3 sequence: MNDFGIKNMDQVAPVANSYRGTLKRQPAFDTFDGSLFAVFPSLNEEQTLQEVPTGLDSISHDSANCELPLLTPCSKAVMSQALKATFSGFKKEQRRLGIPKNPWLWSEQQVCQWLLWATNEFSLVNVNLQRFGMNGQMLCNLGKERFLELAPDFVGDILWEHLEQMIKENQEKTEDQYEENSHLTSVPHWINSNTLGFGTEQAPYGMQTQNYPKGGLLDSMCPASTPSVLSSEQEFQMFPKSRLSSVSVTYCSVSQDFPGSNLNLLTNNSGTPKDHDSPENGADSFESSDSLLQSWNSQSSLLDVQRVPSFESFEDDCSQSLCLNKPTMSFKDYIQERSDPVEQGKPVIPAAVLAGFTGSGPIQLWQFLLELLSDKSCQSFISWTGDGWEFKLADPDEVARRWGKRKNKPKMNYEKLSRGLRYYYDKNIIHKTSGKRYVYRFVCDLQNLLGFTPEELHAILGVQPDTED
# In short: as §1
# SPDEF = biological target: T4, SPDEF (Homo sapiens, UniProt O95238 1-335)
# T4 sequence: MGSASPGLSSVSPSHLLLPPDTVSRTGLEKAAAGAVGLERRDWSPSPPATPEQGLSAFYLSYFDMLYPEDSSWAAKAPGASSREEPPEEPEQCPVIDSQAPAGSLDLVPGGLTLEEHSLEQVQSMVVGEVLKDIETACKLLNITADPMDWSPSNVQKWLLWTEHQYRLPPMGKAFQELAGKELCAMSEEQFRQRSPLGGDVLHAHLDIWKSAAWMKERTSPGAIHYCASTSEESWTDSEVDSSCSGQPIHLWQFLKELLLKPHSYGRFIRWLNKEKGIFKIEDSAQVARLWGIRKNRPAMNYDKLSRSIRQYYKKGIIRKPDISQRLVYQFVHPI
# In short: as §1
# ETV7 = biological target: T5, ETV7 (Homo sapiens, UniProt Q9Y603 1-341)
# T5 sequence: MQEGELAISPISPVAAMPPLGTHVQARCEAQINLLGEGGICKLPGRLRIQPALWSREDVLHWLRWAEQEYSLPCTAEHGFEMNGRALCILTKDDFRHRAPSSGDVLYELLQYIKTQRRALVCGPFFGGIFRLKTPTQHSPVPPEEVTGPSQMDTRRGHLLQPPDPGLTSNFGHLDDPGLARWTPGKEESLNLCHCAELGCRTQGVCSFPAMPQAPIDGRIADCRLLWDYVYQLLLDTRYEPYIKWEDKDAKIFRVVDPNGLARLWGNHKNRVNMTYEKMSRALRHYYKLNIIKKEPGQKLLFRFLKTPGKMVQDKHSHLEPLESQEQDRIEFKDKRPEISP
# In short: as §1
# ELF5 = biological target: T6, ELF5 (Homo sapiens, UniProt Q9UKW6-2 1-255)
# T6 sequence: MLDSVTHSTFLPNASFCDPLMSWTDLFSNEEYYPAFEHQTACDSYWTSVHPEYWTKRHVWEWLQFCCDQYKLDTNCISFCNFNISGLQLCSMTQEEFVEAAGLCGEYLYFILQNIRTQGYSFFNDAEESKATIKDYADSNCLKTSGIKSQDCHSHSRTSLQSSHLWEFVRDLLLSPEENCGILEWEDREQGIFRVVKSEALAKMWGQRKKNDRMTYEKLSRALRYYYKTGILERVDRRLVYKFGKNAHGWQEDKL
# In short: as §1
# ETV3 = biological target: T7, ETV3 (Homo sapiens, UniProt P41162-2 1-143)
# T7 sequence: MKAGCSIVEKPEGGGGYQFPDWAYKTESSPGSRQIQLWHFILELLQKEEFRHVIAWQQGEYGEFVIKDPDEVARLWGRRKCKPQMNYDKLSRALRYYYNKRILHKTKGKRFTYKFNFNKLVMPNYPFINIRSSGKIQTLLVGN
# In short: as §1
# ETV6 = ETV6 (Homo sapiens, UniProt P41212 1-452)
# In short: as §1
# ETV6, sequence (P41212 whole entry): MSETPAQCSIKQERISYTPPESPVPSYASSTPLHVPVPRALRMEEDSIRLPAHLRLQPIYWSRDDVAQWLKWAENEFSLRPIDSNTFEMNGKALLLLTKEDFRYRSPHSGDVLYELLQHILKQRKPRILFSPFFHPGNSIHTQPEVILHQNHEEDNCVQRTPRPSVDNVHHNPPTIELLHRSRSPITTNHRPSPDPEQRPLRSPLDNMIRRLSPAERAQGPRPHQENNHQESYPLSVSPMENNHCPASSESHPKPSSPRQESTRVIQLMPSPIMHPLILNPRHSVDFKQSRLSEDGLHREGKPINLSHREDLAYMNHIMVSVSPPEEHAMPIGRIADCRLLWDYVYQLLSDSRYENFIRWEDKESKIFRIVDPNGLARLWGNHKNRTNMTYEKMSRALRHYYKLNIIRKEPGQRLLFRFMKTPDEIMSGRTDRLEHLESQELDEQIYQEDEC
Sequence,binding signal (ERF),binding signal (ETV3L),binding signal (ETS2),binding signal (SPDEF),binding signal (ETV7),binding signal (ELF5),binding signal (ETV3),binding signal (ETV6)
AATAAG,"1.32 fold enrichment (6-mer frequency, TF over GST control)","1.18 fold enrichment (6-mer frequency, TF over GST control)","1.24 fold enrichment (6-mer frequency, TF over GST control)","1.26 fold enrichment (6-mer frequency, TF over GST control)","1.19 fold enrichment (6-mer frequency, TF over GST control)","1.27 fold enrichment (6-mer frequency, TF over GST control)","1.29 fold enrichment (6-mer frequency, TF over GST control)","1.33 fold enrichment (6-mer frequency, TF over GST control)"
CCAATT,"1.23 fold enrichment (6-mer frequency, TF over GST control)","1.24 fold enrichment (6-mer frequency, TF over GST control)","1.25 fold enrichment (6-mer frequency, TF over GST control)","1.19 fold enrichment (6-mer frequency, TF over GST control)","1.21 fold enrichment (6-mer frequency, TF over GST control)","1.14 fold enrichment (6-mer frequency, TF over GST control)","1.23 fold enrichment (6-mer frequency, TF over GST control)","1.24 fold enrichment (6-mer frequency, TF over GST control)"
ACCCTA,"1.3 fold enrichment (6-mer frequency, TF over GST control)","1.26 fold enrichment (6-mer frequency, TF over GST control)","1.24 fold enrichment (6-mer frequency, TF over GST control)","1.19 fold enrichment (6-mer frequency, TF over GST control)","1.27 fold enrichment (6-mer frequency, TF over GST control)","1.19 fold enrichment (6-mer frequency, TF over GST control)","1.25 fold enrichment (6-mer frequency, TF over GST control)","1.17 fold enrichment (6-mer frequency, TF over GST control)"
TCCAAT,"1.13 fold enrichment (6-mer frequency, TF over GST control)","1.22 fold enrichment (6-mer frequency, TF over GST control)","1.2 fold enrichment (6-mer frequency, TF over GST control)","1.2 fold enrichment (6-mer frequency, TF over GST control)","1.33 fold enrichment (6-mer frequency, TF over GST control)","1.15 fold enrichment (6-mer frequency, TF over GST control)","1.2 fold enrichment (6-mer frequency, TF over GST control)","1.22 fold enrichment (6-mer frequency, TF over GST control)"
ATGCAA,"1.23 fold enrichment (6-mer frequency, TF over GST control)","1.26 fold enrichment (6-mer frequency, TF over GST control)","1.26 fold enrichment (6-mer frequency, TF over GST control)","1.3 fold enrichment (6-mer frequency, TF over GST control)","1.19 fold enrichment (6-mer frequency, TF over GST control)","1.26 fold enrichment (6-mer frequency, TF over GST control)","1.17 fold enrichment (6-mer frequency, TF over GST control)","1.24 fold enrichment (6-mer frequency, TF over GST control)"
CAAATA,"1.23 fold enrichment (6-mer frequency, TF over GST control)","1.1 fold enrichment (6-mer frequency, TF over GST control)","1.14 fold enrichment (6-mer frequency, TF over GST control)","1.09 fold enrichment (6-mer frequency, TF over GST control)","1.16 fold enrichment (6-mer frequency, TF over GST control)","1.06 fold enrichment (6-mer frequency, TF over GST control)","1.1 fold enrichment (6-mer frequency, TF over GST control)","1.07 fold enrichment (6-mer frequency, TF over GST control)"
TGAACA,"1.27 fold enrichment (6-mer frequency, TF over GST control)","1.31 fold enrichment (6-mer frequency, TF over GST control)","1.18 fold enrichment (6-mer frequency, TF over GST control)","1.22 fold enrichment (6-mer frequency, TF over GST control)","1.21 fold enrichment (6-mer frequency, TF over GST control)","1.26 fold enrichment (6-mer frequency, TF over GST control)","1.25 fold enrichment (6-mer frequency, TF over GST control)","1.21 fold enrichment (6-mer frequency, TF over GST control)"
GACTCC,"1.32 fold enrichment (6-mer frequency, TF over GST control)","1.27 fold enrichment (6-mer frequency, TF over GST control)","1.29 fold enrichment (6-mer frequency, TF over GST control)","1.41 fold enrichment (6-mer frequency, TF over GST control)","1.23 fold enrichment (6-mer frequency, TF over GST control)","1.16 fold enrichment (6-mer frequency, TF over GST control)","1.35 fold enrichment (6-mer frequency, TF over GST control)","1.18 fold enrichment (6-mer frequency, TF over GST control)"
GAACTA,"1.25 fold enrichment (6-mer frequency, TF over GST control)","1.27 fold enrichment (6-mer frequency, TF over GST control)","1.33 fold enrichment (6-mer frequency, TF over GST control)","1.31 fold enrichment (6-mer frequency, TF over GST control)","1.3 fold enrichment (6-mer frequency, TF over GST control)","1.36 fold enrichment (6-mer frequency, TF over GST control)","1.34 fold enrichment (6-mer frequency, TF over GST control)","1.36 fold enrichment (6-mer frequency, TF over GST control)"
AATTGA,"1.24 fold enrichment (6-mer frequency, TF over GST control)","1.13 fold enrichment (6-mer frequency, TF over GST control)","1.26 fold enrichment (6-mer frequency, TF over GST control)","1.15 fold enrichment (6-mer frequency, TF over GST control)","1.28 fold enrichment (6-mer frequency, TF over GST control)","1.21 fold enrichment (6-mer frequency, TF over GST control)","1.17 fold enrichment (6-mer frequency, TF over GST control)","1.19 fold enrichment (6-mer frequency, TF over GST control)"
TCTGCA,"1.29 fold enrichment (6-mer frequency, TF over GST control)","1.42 fold enrichment (6-mer frequency, TF over GST control)","1.34 fold enrichment (6-mer frequency, TF over GST control)","1.32 fold enrichment (6-mer frequency, TF over GST control)","1.28 fold enrichment (6-mer frequency, TF over GST control)","1.29 fold enrichment (6-mer frequency, TF over GST control)","1.2 fold enrichment (6-mer frequency, TF over GST control)","1.23 fold enrichment (6-mer frequency, TF over GST control)"
TTGGGG,"1.39 fold enrichment (6-mer frequency, TF over GST control)","1.3 fold enrichment (6-mer frequency, TF over GST control)","1.25 fold enrichment (6-mer frequency, TF over GST control)","1.17 fold enrichment (6-mer frequency, TF over GST control)","1.12 fold enrichment (6-mer frequency, TF over GST control)","1.14 fold enrichment (6-mer frequency, TF over GST control)","1.13 fold enrichment (6-mer frequency, TF over GST control)","1.26 fold enrichment (6-mer frequency, TF over GST control)"
TCCTCA,"1.32 fold enrichment (6-mer frequency, TF over GST control)","1.62 fold enrichment (6-mer frequency, TF over GST control)","1.56 fold enrichment (6-mer frequency, TF over GST control)","1.59 fold enrichment (6-mer frequency, TF over GST control)","1.38 fold enrichment (6-mer frequency, TF over GST control)","2.13 fold enrichment (6-mer frequency, TF over GST control)","1.61 fold enrichment (6-mer frequency, TF over GST control)","1.54 fold enrichment (6-mer frequency, TF over GST control)"
TACTCA,"1.14 fold enrichment (6-mer frequency, TF over GST control)","1.23 fold enrichment (6-mer frequency, TF over GST control)","1.19 fold enrichment (6-mer frequency, TF over GST control)","1.18 fold enrichment (6-mer frequency, TF over GST control)","1.06 fold enrichment (6-mer frequency, TF over GST control)","1.18 fold enrichment (6-mer frequency, TF over GST control)","1.14 fold enrichment (6-mer frequency, TF over GST control)","1.22 fold enrichment (6-mer frequency, TF over GST control)"
CTTAGG,"1.12 fold enrichment (6-mer frequency, TF over GST control)","1.01 fold enrichment (6-mer frequency, TF over GST control)","1.23 fold enrichment (6-mer frequency, TF over GST control)","1.06 fold enrichment (6-mer frequency, TF over GST control)","1.17 fold enrichment (6-mer frequency, TF over GST control)","1.11 fold enrichment (6-mer frequency, TF over GST control)","1.1 fold enrichment (6-mer frequency, TF over GST control)","1.15 fold enrichment (6-mer frequency, TF over GST control)"
